The text below walks through data of the supplement of paper PMC6555819.

The test relates to PPARg homodimer (NR concentration 180 nM). Put plainly: PBM binding z-score (relative to random genomic background probes); higher = stronger binding; sequences stand for … in GC…GCGATTGACAGCGTAGAATGAAGG
The essentials:
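Regression normalization was applied to scanned fluorescence from custom Agilent 4×180K protein-binding microarrays. Before scanning, arrays were incubated 1 h with ligand-free nuclear receptor dimers, and binding was detected with antibodies against each partner (one per run). Binding z-scores use the random background probes as reference.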
The sequence GCGACTGGGGCATCAGCAGGTTACGATAACTTAA had a PBM binding z-score of 0.335.

GATACAGGGTCAAGACCAGAGTACGCGTATTGAT: the PBM binding z-score was 1.49.

Consider TCTTGTAGATCAGCAGGTAAAGAAAGCTGGCCAA, for which the PBM binding z-score was -0.175.

GGATCGAGGGCAAGTTGATAGCAGAGTTTGATGG returned a PBM binding z-score of 1.07.

As to ACTGACAGGTGAGTGAAGGTAACTCAGCTGGACG, the PBM binding z-score was -0.647.

CGTCCAGGGTCAGAGAGGTCAGTGAATGCCGAGT registered a PBM binding z-score of 3.95.

As for TAGCCTAGGTCGTGCGGGCCAGTATAGTGTCGGC, the PBM binding z-score was -1.3.

For the sequence TCTGCTAGGTCAGTAGGTCAGCTAACGAGCTGCC, the PBM binding z-score worked out at 0.729.

CGAACTATGTCAGAACAGGACAGTGAAGGATGAT returned a PBM binding z-score of 0.278.

On to TGAATGAGGTTATAAGATCAGCGAACGTTGCAAA, for which the PBM binding z-score was -0.104.

Consider GCTTACGGGTCAAAGATTATAGCATGAATAGAAT, for which the PBM binding z-score is 1.35.

AGAACGAGGGCAAGCTGAGTTGATAGCAGAGTAG came in with a PBM binding z-score of 0.238.

In the case of CGAACGAGGGCATGAGTGGATAGCAAATGCCGAT, the PBM binding z-score is -0.474.

The sequence CTCGCAAGGTCGTGCTCAGGTGAGTATACCAAAC returned a PBM binding z-score of 0.113.

With TAAGACAGGTGAAGGTAACTCAGGTACGCAGTCG, the PBM binding z-score was found to be 0.394.

The sequence TGATATAGGTAAAGGTGAAAGTCGAACGATATGA came in with a PBM binding z-score of 2.3.

For the sequence ATCTCTAGGTAAAGATAGTTCACTGAATGCAAAT, the PBM binding z-score stood at 1.04.

The sequence CCGTACGGGTCACGAGGTTATAGCACGACGAGCG showed a PBM binding z-score of 2.82.

In turn, CCTACTGGGCCAAAGGTCATTCATTCCAATGCTC showed a PBM binding z-score of 4.56.

TGTCAAAGTTCAAAGGAAACGTAAGTATCCACAC: the PBM binding z-score stood at 2.31.

Sequence CTCGAAAGGTCGGTTGAGGTGAGAATACGGATAA had a PBM binding z-score of 0.742.

For the sequence CCAGACAGGTGAAAGTTAACTCAGTCTGGTACGC, the PBM binding z-score came to 0.325.
